The list is not random: actives were taken first. Their share in the collection is about 21%.
RORgamma inh: blocks mouse ROR gamma transcriptional activity; P51450; Drosophila S2 Gal4-RORgamma UAS-luciferase reporter, 20 h; Potency, µM (titrated, usually from 53.6 µM), most hits filed as inhibitors; 310,000 compounds, 5.4% hits; AID 2551; also: nearly all actives have a fitted effect of over 60% in size
Target sequence (P51450 whole entry, looked up, the tested form may be a part): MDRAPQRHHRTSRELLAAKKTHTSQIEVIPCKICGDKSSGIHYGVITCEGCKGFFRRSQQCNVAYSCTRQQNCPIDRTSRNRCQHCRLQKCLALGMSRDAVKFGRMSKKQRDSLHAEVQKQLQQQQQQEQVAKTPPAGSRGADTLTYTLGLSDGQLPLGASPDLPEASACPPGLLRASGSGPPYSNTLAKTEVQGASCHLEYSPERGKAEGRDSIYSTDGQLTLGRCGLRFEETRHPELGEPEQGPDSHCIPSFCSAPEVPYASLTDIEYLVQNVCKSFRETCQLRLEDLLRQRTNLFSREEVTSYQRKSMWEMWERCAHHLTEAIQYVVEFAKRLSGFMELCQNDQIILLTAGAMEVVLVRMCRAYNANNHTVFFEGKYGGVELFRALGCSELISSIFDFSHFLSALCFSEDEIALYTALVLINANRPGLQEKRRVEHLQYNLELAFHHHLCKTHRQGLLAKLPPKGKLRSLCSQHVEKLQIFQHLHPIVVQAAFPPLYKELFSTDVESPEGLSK
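Drosophila Schneider cells stably carrying a metallothionein-driven Gal4 DBD–ROR gamma fusion and a UAS-Photinus luciferase reporter were exposed to compound for 1 hr, then induced with copper sulfate (700 uM final) for 20 hr at ambient temperature before luminescence reading.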
IL-1B inflam inh: blocks inflammasome-driven IL-1 beta release. activity change, % at 57.5 µM. 360,000 compounds, 4.7% hits. AID 743279. THP-1 LPS/ATP IL-1B secretion, AlphaLISA, 16 h; hits give low values; in the data active = activity change below about -50%; inconclusive = mostly about -30% to -49%
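THP-1 cells pretreated 1 hr with compounds (up to 57.5 uM final), then stimulated with LPS (250 ng/mL final) plus ATP (1.25 mM final); secreted IL-1B measured by AlphaLISA after 16 hr, decreased signal indicating inhibition.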
ELG1 DNA repair: blocks ELG1-dependent DNA repair in HEK293T cells | 330,000 compounds, 2.3% hits | AID 504467 | Potency, µM (highest dose often 46.1 µM), most hits filed as inhibitors | HEK293T ELG1-luciferase reporter, luminescence, 16 h; DNA damage induced by 5-fluorouridine; also: nearly all actives have a fitted effect of over 55% in size
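Overnight (16 hr) co-exposure of 2,000 cells/well to 5-fluorouridine and compound at 37 °C preceded detection. Luciferase was quantified via ONE-Glo luminescence; loss of signal denotes inhibition.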
DT40 TDP1 no CPT: qHTS for Inhibitors of human tyrosyl-DNA phosphodiesterase 1 (TDP1): qHTS in cells in absence of CPT; DT40 Tdp1-/- hTDP1 cells, no CPT, ATP luminescence, 48 h; Potency, µM (doses to about 46.2 µM), usual class: inhibitors; 420,000 compounds, 15% hits; also: nearly all actives have a fitted effect of over 55% in size
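Growth kinetics read by CellTiter-Glo luminescence after ≥48 hr at 37 °C. Cells: DT40 Tdp1-/- stably carrying human TDP1, 400 per well, compound exposure in the absence of CPT (DMSO vehicle).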
Gal4-VP16 FLuc: inhibits Gal4-VP16 luciferase reporter, ROR gamma counter-screen; Drosophila S2 Gal4-VP16 UAS-luciferase, luminescence, 20 h; Potency, µM (highest dose often 53.6 µM), usual class: inhibitors; 310,000 compounds, 3.5% hits; AID 2546;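 also: Gal4-VP16 expression switched on by copper sulfate through the metallothionein promoter; nearly all actives have a fitted effect of over 50% in size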
DT40 TDP1 CPT: growth inhibition of DT40 Tdp1-/-;hTDP1 cells with camptothecin (screen for TDP1 inhibitors); 420,000 compounds, 12% hits; chicken DT40 Tdp1-/-;hTDP1 cells + 20 nM CPT, ATP luminescence, 48 h; Potency, µM (highest dose often 46.2 µM), most hits filed as inhibitors; also: nearly all actives have a fitted effect of over 55% in size
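Cell growth measured by CellTiter-Glo luminescence after a minimum 48 h, 37 C compound exposure with 20 nM CPT in Tdp1-knockout DT40 cells stably expressing hTDP1, seeded 400/well; qHTS titration format.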
Hits are given with their value; . = inactive; ? = inconclusive; / = no result given; [ ] = remark or other dose. Unless noted, calls follow the shape of the dose curve; as a rule, active = well fitted curve in the direction sought with a large enough effect; inconclusive = small, poorly fitted or top-dose-only effect, or another doubt; inactive = no such curve, though single readings can be large; an effect the other way counts as inactive or inconclusive.

SMILES	RORgamma inh	IL-1B inflam inh	ELG1 DNA repair	DT40 TDP1 no CPT	Gal4-VP16 FLuc	DT40 TDP1 CPT
C=CCn1c(=O)c(C(=O)Nc2ccc(C)cn2)c(O)c2ccccc21	.	.	?	18µM	.	?
Cc1ccc(NS(=O)(=O)c2ccc(-c3cnc(C4CC4)o3)cc2)cc1N(C)C	/	/	/	0.731µM	/	1.03µM
COc1ccc(NC(=O)CSc2nc(C)cs2)c([N+](=O)[O-])c1	/	.	?	.	/	.
COc1ccc(C(=O)Nc2cc(OC)cc3cccnc23)cc1	.	.	.	?	.	?
COc1ccccc1C=NNC(=O)c1ccncc1	/	.	/	.	/	.
COc1ccc(OC)c(-c2cc(C(=O)N/N=C/c3ccc(F)cc3)c3ccccc3n2)c1	/	/	/	1.03µM	/	5.17µM
C(=C\c1c[nH]c2ccccc12)/c1cc[n+](C2CCCCC2)cc1	/	/	/	?	/	.
CC(C)(C)c1cc(NCCCn2ccnc2)n2ncc(-c3ccc(Cl)cc3)c2n1	?	-86.4	?	18.4µM	.	?
COc1cccc(C(=O)Nc2ccc(N3CCN(C(=O)c4cccs4)CC3)cc2)c1	.	-87	?	4.6µM	.	2.3µM
CC(C)(C)C(=O)Nc1cc(-c2cccc(Br)c2)nn1-c1ccccc1	/	/	/	21µM	/	?
CN(C)CCNC(=O)c1cc2c(=O)n(C)c3ccccc3c2n1C	.	.	.	.	.	.
O=C(/C=C/c1ccccc1)Nn1cnc2ccccc2c1=O	?	.	.	.	.	16µM
C/C=C\C=C/C(=O)Nc1cccc(C2=NOC3(C2)C[C@@H](C(N)=O)N(C(=O)COc2ccc(Cl)cc2)C3)c1 (some centres not stated)	.	?	.	?	.	.
Cc1nnc(-c2ccco2)c2cn(-c3cccc(Br)c3)nc12	.	/	?	23.1µM	.	?
Cc1cc(O)c(C(C)C)cc1NC(=S)Nc1cc(C(C)C)c(O)cc1C	/	-55.0	/	?	/	?
CC(=O)Nc1sc(C)c(C)c1C(=O)OCC(=O)Nc1cccc(C)c1	/	-59	?	16µM	/	16µM
CC(=O)CCc1oc2c([N+](=O)[O-])cccc2c1-c1ccc(C)o1	.	.	.	?	?	?
CCC(C)NC(=O)COc1ccc(OCc2ccccc2)cc1 (configuration not stated)	.	.	?	26µM	.	?
Cc1oc2c(C)c3oc(=O)c(CCC(=O)O)c(C)c3cc2c1-c1ccccc1	.	.	.	.	.	.
Cc1cc(NC(=O)NC(=O)c2ccccc2NC(=O)C(C)N)ccc1Oc1ncc(Br)cn1 (configuration not stated)	/	.	/	0.58µM	/	0.65µM
C#Cc1ccc(NC(=O)C2(C)CCN2C(=O)C2(c3ccccc3)CC2)cc1 (configuration not stated)	/	.	/	?	/	?
COc1cc2ccccc2cc1C(=O)Nc1ccc2oc(-c3cc(Br)ccc3Cl)nc2c1	/	/	/	.	/	?
CCN(c1ncnc2c1cnn2-c1cc(Cl)ccc1C)C1CCCCC1	/	/	/	15µM	/	15µM
CC(C)C[C@@H](CC(=O)N[C@@H](CCC(=O)O)CC(=O)O)NC(=O)[C@@H]1CNCC[C@H]1NC(=O)C[C@@H](NC(=O)C[C@H](Cc1ccccc1)NC(=O)[C@@H]1CNCC[C@H]1N)C(C)C	.	/	/	/	.	/
COCCN1CCC(CNCc2cn(-c3cc(C)ccc3C)nc2-c2ccccc2)C1 (configuration not stated)	?	.	.	6.5µM	?	?
SMILES	RORgamma inh	IL-1B inflam inh	ELG1 DNA repair	DT40 TDP1 no CPT	Gal4-VP16 FLuc	DT40 TDP1 CPT
CCOC(=O)C1=C(C)N=c2s/c(=C/c3ccc(OCC(=O)O)cc3)c(=O)n2C1c1cc(OC)c(OC)c(OC)c1 (configuration not stated)	.[1.91 µM]	.	.	.	.	.
CC1=Nc2cc(C(=O)NC3CCCC3)ccc2Sc2ccc(Cl)cc21	/	/	/	0.581µM	/	0.82µM
O=C1c2ccccc2NC(c2cccc([N+](=O)[O-])c2)N1CCc1ccccc1 (configuration not stated)	.	-82.5	?	?	.	.
C=CC[C@@H](CC(=O)N(CCO)Cc1ccccc1)C(=O)N[C@H](COC(=O)[C@@H](CC=C)Cc1ccc(F)cc1)c1ccccc1	/	?	?	13µM	/	15µM
CCN(CC)CCn1c(SCC(=O)Nc2cccc(OC)c2)nc2c(sc3ccccc32)c1=O	.	-79	?	4.6µM	?	18µM
CC(C)c1cc(C(=O)N2CCCC(N3CCN(c4ccc(F)cc4)CC3)C2)n(C)n1 (configuration not stated)	.	.	?	?	.	16.4µM
COc1ccccc1NC(=O)Cn1c(=O)oc2ccccc21	.	.	.	2.91µM	.	2.91µM
Cn1c(N2CCOCC2)c(/C=N/OC(=O)c2cccnc2Cl)c2ccccc21	.	.	?	?	.[10 µM]	?
COc1cc(S(=O)(=O)Nc2cccnc2)ccc1F	.	.	.	.	.	.
C(=C\c1ccnc2ccccc12)/c1ccc(-[n+]2cc[n+](-c3ccc(/C=C/c4ccnc5ccccc45)cc3)cc2)cc1	/	/	/	5µM	/	5.6µM
Cc1cnc(C(=O)OCC(=O)NCc2cccc(Cl)c2)cn1	/	.	.	.	/	.
O=C(O)c1ccc(NC2=C(N3CCOCC3)C(=O)c3ccccc3C2=O)cc1	.	.	.	?	.	?
O=C(O)CCC(=O)Nc1sc2c(c1C(=O)Nc1ccccc1)CCCCC2	.	.	.	.	.	.
COc1ccccc1N1CCN(C(=O)c2cc(S(=O)(=O)N3CCOCC3)ccc2C)CC1	/	.	.	?	/	?
C/C(=N\NC(=O)c1ccccn1)c1ccc(Cl)cc1	?	/	?	.	.	.
O=[N+]([O-])c1ccccc1SN(Cc1ccccc1)c1ccccn1	.	?	.	15µM	.	?
CCOc1ccc(N2CC(C(=O)Nc3cccc(S(=O)(=O)N4CCOCC4)c3)CC2=O)cc1 (configuration not stated)	/	.	/	?	/	.
Clc1cccc(-n2ncc3c(NC4CCCCCC4)ncnc32)c1	/	/	/	?	/	21µM
CCN(CC)CCCC(C)NC(=O)c1c(NC(=O)c2ccccc2)sc2c1CCCC2 (configuration not stated)	.	/	.	?	.	18µM
Cc1ccc(-c2ccc(CCC(=O)O)n2-c2cccc(C)c2C)cc1	/	/	/	.	/	.

Source: PubChem (National Center for Advancing Translational Sciences (NCATS))
